From PubChem BioAssay
Where “and” joins values, the source holds several entries; their conditions need not be identical. Identical values can stand only once. Values without a mark were called inactive. How the calls were made is not given here.

Experiments:
[1] = system: Aerobactin synthetase IucA (Klebsiella pneumoniae hvKP1); assay: IucA enzyme inhibition, primary screen, biochemical, Spectrum library (AID 1346200); conditions: malachite green pyrophosphate, A620, at 8 µM, stronger effect = lower value;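 further: 100% = wells without compound and 0% = wells lacking enzyme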
[2] = system: Aerobactin synthetase IucA (Klebsiella pneumoniae, hypervirulent); assay: biochemical IucA inhibition screen of LOPAC library by absorbance (AID 1346212); conditions: IucA enzyme assay, absorbance (OD) readout; stronger effect = lower value;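 tested at 8 µM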;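 further: 100% = no compound wells and 0% = no enzyme wells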

| SMILES | activity remaining [1] | remaining activity [2] |
| --- | --- | --- |
| CSc1ccc2c(c1)N(CCC1CCCCN1C)c1ccccc1S2 (centres undefined) | 116% | 91.4% |
| Cc1ccc(S(=O)(=O)NC(=O)NN2CCCCCC2)cc1 | 117% | 91.6% |
| CNCCCC12CCC(c3ccccc31)c1ccccc12 | 105% | 109% |
| CC(C)(C)NCC(O)c1ccc(O)c(CO)c1 (centres undefined) | 110% | 121% and 104% |
| C1CCc2nnnn2CC1 | 112% | 107% |
| CC1=C(/C=C/C(C)=C/C=C/C(C)=C\C(=O)O)C(C)(C)CCC1 | 116% | 85.8% |
| NCCc1cnc[nH]1 | 112% | 112% |
| CC(C)NNC(=O)c1ccncc1 | 93.2% | 128% |
| CC(=O)OCC1=C(C(=O)O)N2C(=O)[C@@H](NC(=O)Cc3cccs3)[C@H]2SC1 | 109% | 117% |
| N[C@@H](C(=O)N[C@@H]1C(=O)N2C(C(=O)O)=C(Cl)CS[C@H]12)c1ccccc1 | 103% | 120% |
| O=C1NCC2(CCN(CCc3ccccc3)CC2)O1 | 111% | 97.8% |
| CN1CCC(=C2c3ccccc3CC(=O)c3sccc32)CC1 | 100% | 112% |
| CN1C2CCC1CC(OC(c1ccccc1)c1ccccc1)C2 (centres undefined) | 101% | 113% |
| Cc1nnc(SCC2=C(C(=O)O)N3C(=O)[C@@H](NC(=O)Cn4cnnn4)[C@H]3SC2)s1 | 101% | 119% |
| CN(C)CCOC(c1ccccc1)c1ccccc1 | 105% | 100% |
| CCN(CC)CCOC(=O)c1ccc(N)cc1 | 105% | 106% |
| O=C(O)C1=CCCNC1 | 98.7% | 96.8% |
| Cc1c(OCC(F)(F)F)ccnc1CS(=O)c1nc2ccccc2[nH]1 (centres undefined) | 121% | 111% |
| CC(=O)CCCCn1c(=O)c2c(ncn2C)n(C)c1=O | 82.4% | 123% |
| C=Cc1c(C)c2cc3[nH]c(cc4nc(cc5nc(cc1[nH]2)C(C)=C5CCC(=O)O)C(CCC(=O)O)=C4C)c(C)c3C=C | 97.5% | 107% |
| NS(=O)(=O)c1cc2c(cc1Cl)NCNS2(=O)=O | 103% | 102% |
| Nc1c2c(nc3ccccc13)CCCC2 | 118% | 119% |
| O=c1c(O)c(-c2ccc(O)cc2O)oc2cc(O)cc(O)c12 | 96.8% | 122% |
| O=C(O)/C=C/c1ccc(O)c(O)c1 | 101% | 117% |
| NS(=O)(=O)c1cc2c(cc1Cl)NC=NS2(=O)=O | 113% | 123% |
| COc1cc(Cc2cnc(N)nc2N)cc(OC)c1OC | 93.2% | 76.5% |

| SMILES | activity remaining [1] | remaining activity [2] |
| --- | --- | --- |
| OC(CCN1CCCCC1)(c1ccccc1)C1CC2C=CC1C2 (centres undefined) | 87.7% | 116% |
| CN1CCN2c3ccccc3Cc3ccccc3C2C1 (centres undefined) | 119% | 120% |
| CC(CN(C)C)CN1c2ccccc2CCc2ccccc21 (centres undefined) | 105% | 106% |
| Cn1c(=O)c2c(ncn2C)n(C)c1=O | 119% | 113% |
| N[C@@H]1CONC1=O | 102% | 112% |
| CN1C[C@H](C(=O)N[C@]2(C)O[C@@]3(O)[C@@H]4CCCN4C(=O)[C@H](Cc4ccccc4)N3C2=O)C[C@@H]2c3cccc4[nH]cc(c34)C[C@H]21 | 118% | 105% |
| COC(=O)[C@H]1[C@H]2C[C@@H]3c4[nH]c5cc(OC)ccc5c4CCN3C[C@H]2C[C@@H](OC(=O)c2cc(OC)c(OC)c(OC)c2)[C@@H]1OC | 109% | 102% |
| CC1=C(/C=C/C(C)=C/C=C/C(C)=C/C(=O)O)C(C)(C)CCC1 | 109% | 92% |
| OCCN(CCO)c1nc(N2CCCCC2)c2nc(N(CCO)CCO)nc(N3CCCCC3)c2n1 | 89.5% | 92.9% |
| CN1CCN(CCCN2c3ccccc3Sc3ccc(C(F)(F)F)cc32)CC1 | 122% | 93.4% |
| C[C@](N)(Cc1ccc(O)cc1)C(=O)O | 120% | 110% |
| CN(C)C(=O)C(CCN1CCC(O)(c2ccc(Cl)cc2)CC1)(c1ccccc1)c1ccccc1 | 113% | 114% |
| CCN(CC)CCCC(C)Nc1c2ccc(Cl)cc2nc2ccc(OC)cc12 (centres undefined) | 93.4% | 115% |
| C[N+]1(CCCCC[N+]2(C)CCCC2)CCCC1 | 89.1% | 119% |
| CCCNC(=O)NS(=O)(=O)c1ccc(Cl)cc1 | 118% | 103% |
| Cc1ccccc1C(OCCN(C)C)c1ccccc1 (centres undefined) | 100% | 117% |
| NNCCc1ccccc1 | 112% | 93.4% |
| Nc1c2c(nc3ccccc13)CCCC2O (centres undefined) | 105% | 101% |
| CC(C)OC(=O)C(C)(C)Oc1ccc(C(=O)c2ccc(Cl)cc2)cc1 | 94.1% | 108% |
| Cn1c(=O)c2[nH]c(C3CCCC3)nc2n(C)c1=O | 97.7% | 70.6% |
| COC(=O)C1=C(C)NC(C)=C(C(=O)OC)C1c1ccccc1[N+](=O)[O-] | 100% | 115% |
| CC(N=C(NC#N)Nc1ccncc1)C(C)(C)C (centres undefined) | 105% | 92.7% |
| CC(COc1ccccc1)N(CCCl)Cc1ccccc1 (centres undefined) | 107% | 109% |
| Cc1scc2c1N(C(=O)CN1CCN(C)CC1)c1ccccc1NC2=O | 117% | 105% |
| Nc1nc(N)c2nc(-c3ccccc3)c(N)nc2n1 | 114% | 93.9% |
| CCCn1c(=O)c2[nH]c(C3CCCC3)nc2n(CCC)c1=O | 82.2% | 76.9% |
